Unmarked numbers belong to inactive results. The list shows a part of the results. Calls of active or inactive are those of the source.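 Rule for the calls, unless noted: active = mean inhibition over 43.08%, the solvent-only control mean plus 3 SD; inactive = the rest.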
Columns and labels:
[1] = biological target: Nuclear receptor coactivator 3 (Homo sapiens) (UniProt Q9Y6Q9); test: SRC3 coactivator transcriptional activity inhibitors, confirmation, cell-based, luminescence, quadruplicate (AID 588792); details: HEK293 GAL4-SRC3 luciferase reporter, at 3.6 µM, hits give high values;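 note: 0% = DMSO treated cells and 100% = gossypol at 36 µM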
Nuclear receptor coactivator 3 (Homo sapiens), sequence (Q9Y6Q9 whole entry, looked up, the tested form may be a part): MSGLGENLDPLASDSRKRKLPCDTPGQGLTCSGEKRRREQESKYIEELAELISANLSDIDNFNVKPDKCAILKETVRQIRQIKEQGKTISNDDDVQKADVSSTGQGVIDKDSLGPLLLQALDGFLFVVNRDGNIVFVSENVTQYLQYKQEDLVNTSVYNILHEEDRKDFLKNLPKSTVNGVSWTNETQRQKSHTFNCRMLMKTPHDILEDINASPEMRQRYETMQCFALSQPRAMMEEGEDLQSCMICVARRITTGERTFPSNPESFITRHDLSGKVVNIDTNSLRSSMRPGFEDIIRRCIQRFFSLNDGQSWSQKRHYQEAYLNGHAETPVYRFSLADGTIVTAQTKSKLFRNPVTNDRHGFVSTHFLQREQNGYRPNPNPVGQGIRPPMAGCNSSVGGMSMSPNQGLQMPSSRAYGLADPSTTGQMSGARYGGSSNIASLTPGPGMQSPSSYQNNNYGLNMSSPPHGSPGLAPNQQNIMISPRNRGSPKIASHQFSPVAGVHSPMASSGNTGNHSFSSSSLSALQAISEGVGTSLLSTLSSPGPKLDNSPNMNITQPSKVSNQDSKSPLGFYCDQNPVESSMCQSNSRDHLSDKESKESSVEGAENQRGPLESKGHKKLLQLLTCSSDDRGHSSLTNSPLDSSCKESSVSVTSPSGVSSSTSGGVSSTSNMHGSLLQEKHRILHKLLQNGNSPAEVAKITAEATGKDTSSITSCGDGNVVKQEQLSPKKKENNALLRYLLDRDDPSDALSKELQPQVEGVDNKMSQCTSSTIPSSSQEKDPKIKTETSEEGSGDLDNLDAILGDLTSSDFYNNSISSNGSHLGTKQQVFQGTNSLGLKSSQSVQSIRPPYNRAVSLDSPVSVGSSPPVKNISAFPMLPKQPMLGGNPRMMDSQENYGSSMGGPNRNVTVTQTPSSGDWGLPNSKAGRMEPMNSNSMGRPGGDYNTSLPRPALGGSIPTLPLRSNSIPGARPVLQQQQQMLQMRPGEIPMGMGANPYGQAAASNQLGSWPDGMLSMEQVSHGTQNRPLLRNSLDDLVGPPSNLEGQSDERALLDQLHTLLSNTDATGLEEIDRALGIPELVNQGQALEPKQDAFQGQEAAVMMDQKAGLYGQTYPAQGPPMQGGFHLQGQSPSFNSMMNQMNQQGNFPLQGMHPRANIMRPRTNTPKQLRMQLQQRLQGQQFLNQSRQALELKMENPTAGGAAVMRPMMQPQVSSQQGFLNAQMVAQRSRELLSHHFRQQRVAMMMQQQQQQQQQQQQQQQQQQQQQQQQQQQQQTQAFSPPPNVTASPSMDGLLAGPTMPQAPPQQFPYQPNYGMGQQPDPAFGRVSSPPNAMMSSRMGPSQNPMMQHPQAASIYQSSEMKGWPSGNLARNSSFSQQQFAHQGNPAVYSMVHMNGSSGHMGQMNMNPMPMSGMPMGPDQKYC

[2] = system: transactivating tegument protein VP16 (Human herpesvirus 1), Gal4-VP16 luciferase reporter; test: VP16 transactivation inhibitors, counter-screen for SRC3 inhibitor project, cell-based, luminescence, high throughput (AID 588794; in the data active = inhibition above about 30%); details: mammalian cells, VP16-driven luciferase reporter luminescence; at 3.6 µM; hits give high values
[3] = StAR promoter reporter inhibitors, counter-screen for LRH-1 inverse agonist project, cell-based, luminescence, high throughput (AID 651611; in the data active = inhibition above about 28%); details: StAR promoter luciferase reporter counterscreen, at 3.6 µM, hits give high values
[4] = biological target: Nuclear receptor subfamily 5 group A member 2 (Homo sapiens) (UniProt O00482); test: LRH-1 (NR5A2) inverse agonists, retest, confirmation, cell-based, luminescence (AID 651613; in the data active = inhibition above about 42%;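 note: HEK293T cells co-transfected with LRH-1 and StAR promoter luciferase reporter; 0% = vehicle wells and 100% = parental cells lacking receptor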); details: cell-based LRH-1 luciferase reporter, inverse agonism; at 3.6 µM; hits give high values
Nuclear receptor subfamily 5 group A member 2 (Homo sapiens), sequence (O00482 whole entry, looked up): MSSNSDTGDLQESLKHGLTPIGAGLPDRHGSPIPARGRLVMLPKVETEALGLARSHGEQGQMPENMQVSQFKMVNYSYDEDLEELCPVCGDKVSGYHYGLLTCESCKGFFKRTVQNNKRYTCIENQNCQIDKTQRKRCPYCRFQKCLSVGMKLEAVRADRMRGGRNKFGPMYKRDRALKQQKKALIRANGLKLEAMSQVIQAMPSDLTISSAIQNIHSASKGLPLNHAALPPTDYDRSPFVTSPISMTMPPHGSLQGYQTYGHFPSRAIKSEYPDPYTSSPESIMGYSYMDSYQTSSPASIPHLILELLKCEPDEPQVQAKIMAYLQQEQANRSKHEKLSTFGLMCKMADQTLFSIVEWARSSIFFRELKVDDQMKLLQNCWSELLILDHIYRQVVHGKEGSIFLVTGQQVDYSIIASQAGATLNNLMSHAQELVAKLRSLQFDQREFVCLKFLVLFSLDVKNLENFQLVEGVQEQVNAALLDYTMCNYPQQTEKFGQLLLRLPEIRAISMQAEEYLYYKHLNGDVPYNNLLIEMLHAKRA

[5] = biological target: Steroidogenic factor 1 (Homo sapiens) (UniProt Q13285); test: SF1 (NR5A1) inverse agonists, counter-screen for LRH-1 inverse agonist project, cell-based, luminescence, high throughput (AID 651614; in the data active = inhibition above about 44%;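 note: cells cotransfected with StAR promoter reporter and SF1 expression vector; 0% = vehicle on cells with receptor and 100% = vehicle on cells lacking receptor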); details: cell-based SF1 luciferase reporter, at 3.6 µM, hits give high values
Steroidogenic factor 1 (Homo sapiens), sequence (Q13285 whole entry, looked up, the tested form may be a part): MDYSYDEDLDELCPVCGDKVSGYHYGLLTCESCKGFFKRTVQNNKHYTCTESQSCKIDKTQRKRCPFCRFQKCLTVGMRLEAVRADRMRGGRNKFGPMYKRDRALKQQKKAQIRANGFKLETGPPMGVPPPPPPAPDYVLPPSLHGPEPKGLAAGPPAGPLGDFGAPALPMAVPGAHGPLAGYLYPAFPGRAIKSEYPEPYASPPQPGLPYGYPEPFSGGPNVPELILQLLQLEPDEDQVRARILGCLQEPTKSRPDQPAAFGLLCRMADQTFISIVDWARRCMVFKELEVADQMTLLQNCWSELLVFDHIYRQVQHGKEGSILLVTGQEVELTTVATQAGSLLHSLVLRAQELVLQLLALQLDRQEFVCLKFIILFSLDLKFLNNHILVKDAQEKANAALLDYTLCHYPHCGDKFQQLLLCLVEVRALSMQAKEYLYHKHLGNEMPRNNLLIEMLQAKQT

[6] = VP16 transactivation reporter inhibitors, counter-screen for LRH-1 inverse agonist project, cell-based, luminescence, high throughput (AID 651615; in the data active = inhibition above about 33%); details: Gal4-VP16 luciferase reporter cells, at 3.6 µM, hits give high values
[7] = system: transactivating tegument protein VP16 (Human herpesvirus 1); test: VP16 transactivation reporter inhibitors, counter-screen for SRC2 inhibitor project, cell-based, luminescence, single concentration (AID 652007; in the data active = inhibition above about 36%); details: cell-based VP16 transactivation luciferase reporter, at 8.9 µM, hits give high values
[8] = biological target: Nuclear receptor coactivator 2 (Homo sapiens) (UniProt Q15596); test: SRC2 coactivator transcriptional activity inhibitors, confirmation, cell-based, luminescence, HEK293, triplicate (AID 652008;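 active = mean inhibition above 46.5%, the solvent-only control mean plus 3 SD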;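 note: 0% = DMSO-treated cells and 100% = Gossypol at 36 µM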); details: HEK293 GAL4-SRC2 luciferase reporter, at 8.9 µM, hits give high values
Nuclear receptor coactivator 2 (Homo sapiens), sequence (Q15596 whole entry, looked up, the tested form may be a part): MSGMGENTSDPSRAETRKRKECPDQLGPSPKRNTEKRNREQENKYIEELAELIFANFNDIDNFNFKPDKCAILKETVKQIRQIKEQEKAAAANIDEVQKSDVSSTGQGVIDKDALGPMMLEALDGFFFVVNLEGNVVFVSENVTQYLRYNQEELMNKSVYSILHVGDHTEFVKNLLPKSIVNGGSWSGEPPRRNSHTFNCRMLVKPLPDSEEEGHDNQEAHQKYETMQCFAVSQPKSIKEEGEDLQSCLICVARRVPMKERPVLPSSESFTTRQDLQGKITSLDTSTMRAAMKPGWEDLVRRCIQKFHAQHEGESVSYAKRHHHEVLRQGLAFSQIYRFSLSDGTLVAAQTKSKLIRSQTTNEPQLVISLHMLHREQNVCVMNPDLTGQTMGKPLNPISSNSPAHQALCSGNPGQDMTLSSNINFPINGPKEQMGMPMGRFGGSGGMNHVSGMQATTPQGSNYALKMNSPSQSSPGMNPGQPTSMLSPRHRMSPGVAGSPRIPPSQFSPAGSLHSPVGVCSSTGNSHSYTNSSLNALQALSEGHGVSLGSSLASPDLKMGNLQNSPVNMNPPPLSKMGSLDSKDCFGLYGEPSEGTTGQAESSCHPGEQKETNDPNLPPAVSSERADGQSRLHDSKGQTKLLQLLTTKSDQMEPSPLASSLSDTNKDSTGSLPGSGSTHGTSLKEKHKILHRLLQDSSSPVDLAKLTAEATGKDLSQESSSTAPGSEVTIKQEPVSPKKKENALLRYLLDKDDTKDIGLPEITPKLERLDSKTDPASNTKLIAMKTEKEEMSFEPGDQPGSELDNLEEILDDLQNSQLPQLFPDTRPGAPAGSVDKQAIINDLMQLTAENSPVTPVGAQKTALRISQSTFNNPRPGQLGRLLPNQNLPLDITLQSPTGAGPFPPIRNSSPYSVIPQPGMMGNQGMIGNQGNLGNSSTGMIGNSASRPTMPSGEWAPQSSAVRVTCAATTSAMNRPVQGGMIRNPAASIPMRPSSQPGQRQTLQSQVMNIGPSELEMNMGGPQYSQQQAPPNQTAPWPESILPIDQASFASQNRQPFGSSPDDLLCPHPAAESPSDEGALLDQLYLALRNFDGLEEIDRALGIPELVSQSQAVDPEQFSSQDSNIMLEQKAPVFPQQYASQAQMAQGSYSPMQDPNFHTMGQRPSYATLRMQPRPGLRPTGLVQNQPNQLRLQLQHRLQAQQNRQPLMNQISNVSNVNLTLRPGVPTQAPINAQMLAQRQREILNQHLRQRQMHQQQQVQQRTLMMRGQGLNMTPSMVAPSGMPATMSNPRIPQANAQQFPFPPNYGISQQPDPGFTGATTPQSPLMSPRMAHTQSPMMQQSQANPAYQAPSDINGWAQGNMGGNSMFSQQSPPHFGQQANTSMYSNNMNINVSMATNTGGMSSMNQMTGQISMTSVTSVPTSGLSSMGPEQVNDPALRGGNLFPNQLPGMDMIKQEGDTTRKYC

[9] = Gal4-VP16 luciferase reporter inhibitors, counter-screen for COUP-TFII antagonist project, cell-based, luminescence, HEK293 (AID 687007; in the data active = inhibition above about 13%); details: at 8.5 µM, hits give high values
[10] = biological target: COUP transcription factor 2 (Homo sapiens) (UniProt P24468); test: NR2F2 transcriptional activity inhibitors, confirmation, cell-based, luciferase reporter, HEK293, triplicate (AID 687008;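 active = mean inhibition over three repeats above a set limit taken from the earlier primary screen, cut at about 38% in these data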;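 note: 100% = cells given the luciferase reporter alone without the COUP-TF2 vector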); details: HEK293 NGFI-A luciferase reporter, luminescence; at 8.5 µM; hits give high values
COUP transcription factor 2 (Homo sapiens), sequence (P24468 whole entry, looked up): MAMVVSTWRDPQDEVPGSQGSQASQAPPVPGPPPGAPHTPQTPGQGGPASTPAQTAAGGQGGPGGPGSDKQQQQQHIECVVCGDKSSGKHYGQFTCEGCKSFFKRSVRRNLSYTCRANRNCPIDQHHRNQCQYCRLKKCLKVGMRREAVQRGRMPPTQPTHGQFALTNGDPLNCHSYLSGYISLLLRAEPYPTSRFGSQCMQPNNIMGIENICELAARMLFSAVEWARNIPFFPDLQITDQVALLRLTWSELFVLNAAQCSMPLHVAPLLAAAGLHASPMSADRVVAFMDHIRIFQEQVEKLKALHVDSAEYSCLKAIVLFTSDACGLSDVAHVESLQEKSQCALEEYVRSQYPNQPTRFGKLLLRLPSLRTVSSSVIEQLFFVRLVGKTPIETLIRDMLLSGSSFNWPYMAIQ

Row | Compound | inhibition [1] | inhibition [2] | inhibition [3] | inhibition [4] | inhibition [5] | inhibition [6] | inhibition [7] | inhibition [8] | inhibition [9] [%] | inhibition [10]
1 | Cc1cc(Br)c(OCc2ccc(C(=O)N/N=C/c3ccc[nH]3)cc2)c(Br)c1 | 51.8% (active) | 71.7% (active) | 76.5% (active) | 101% (active) | 88.5% (active) | 85.5% (active) | – | – | – | –
2 | CCOC(=O)c1c2c(n(-c3ccc(OC)cc3)c1C)C(=O)C(=O)c1ccccc1-2 | 45.9% (active) | 33.8% (active) | 63% (active) | 66.5% (active) | 63.8% (active) | 50.3% (active) | – | – | – | –
3 | Clc1cccc(CNc2ccn3nc(-c4ccc(OCc5ccccc5)cc4)cc3n2)c1 | -4.23% | 35.7% (active) | 23.4% | 40.9% | 51% (active) | 56.4% (active) | – | – | – | –
4 | Cc1ccc(S(=O)(=O)/C(=C/Cl)NC(=O)c2ccccc2)cc1 | 26% | 26.9% | 42.9% (active) | 57.7% (active) | 51.5% (active) | 38.8% (active) | 38.9% (active) | 60.8% (active) | – | –
5 | Cc1nc([N+](=O)[O-])c(Sc2nc3ccccc3n2C)n1Cc1ccccc1 | 30.1% | 13.4% | – | – | – | – | 31.9% | 46.5% | – | –
6 | O=C(Cc1ccc(Cl)cc1)c1c[nH]c(C(=O)NCc2cccnc2)c1 | 95.9% (active) | 56% (active) | – | – | – | – | 93.5% (active) | 95.2% (active) | – | –
7 | CC[n+]1cc(C)ccc1/C=C/c1ccc(N(C)C)cc1 | 45.1% (active) | 58.8% (active) | 57% (active) | 91.7% (active) | 85.7% (active) | 80% (active) | – | – | -0.96 | 62.6% (active)
8 | CCOc1cc(/C=C/C(=O)c2ccc(C)cc2)ccc1OCC(=O)N(C)C | 24.8% | 25.1% | – | – | – | – | 16.4% | 31.6% | – | –
9 | CCOc1ccc(CC(=O)Nc2ccc(NC(=O)c3ccco3)cc2)cc1OCC | 64% (active) | -14.3% | – | – | – | – | 7.03% | 41.9% | – | –
10 | Cn1c(/C=C/c2ccc(Br)cc2)c([N+](=O)[O-])c(=O)n(C)c1=O | 45.2% (active) | 47.8% (active) | – | – | – | – | 15.8% | 40.7% | – | –
